Screening results (PubChem)
Gal4-VP16 FLuc: counter-screen for ROR gamma inhibitors: Gal4-VP16 reporter; AID 2546; Potency, µM (doses to about 53.6 µM), inactives show top-dose activity, negative = inhibition, most hits filed as inhibitors; 3.5% of 310,000 active; Drosophila S2 Gal4-VP16 UAS-luciferase, luminescence, 20 h;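 also: Gal4-VP16 expression switched on by copper sulfate through the metallothionein promoter; potency is read from the fitted curve at half-maximal effect; % is scaled to controls: 0 for no effect and ±100 for the full control effect; nearly all actives have a fitted effect of over 50% in size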
SW480 rereplic: inducers of DNA re-replication in SW480 colon cancer cells | 1.8% of 340,000 active | AID 624297 | SW480 DNA re-replication, Hoechst DNA content imaging, 48 h | Potency, µM (highest dose often 46.1 µM), for the others: top-dose re-replication activation, actives largely listed as activators; also: potency is read from the fitted curve at half-maximal effect; % of control where 0% means no effect; nearly all actives have a fitted effect of over 55% in size
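Readout is total intensity of Hoechst-stained nuclei, excited at 405 nm and collected at 500-530 nm. Compound treatment lasted 48 hr at 37 C in 5% CO2 before staining.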
RORg inh: blocks mouse ROR gamma transcriptional activity; P51450; Drosophila S2 Gal4-RORgamma UAS-luciferase reporter, 20 h; Potency, µM (doses to about 53.6 µM), inactives show top-dose activity change, negative = inhibition, most hits filed as inhibitors; 5.4% of 310,000 active; AID 2551; also: potency is read from the fitted curve at half-maximal effect; % is scaled to controls: 0 for no effect and ±100 for the full control effect; nearly all actives have a fitted effect of over 60% in size
Target sequence (P51450 whole entry, looked up, the tested form may be a part): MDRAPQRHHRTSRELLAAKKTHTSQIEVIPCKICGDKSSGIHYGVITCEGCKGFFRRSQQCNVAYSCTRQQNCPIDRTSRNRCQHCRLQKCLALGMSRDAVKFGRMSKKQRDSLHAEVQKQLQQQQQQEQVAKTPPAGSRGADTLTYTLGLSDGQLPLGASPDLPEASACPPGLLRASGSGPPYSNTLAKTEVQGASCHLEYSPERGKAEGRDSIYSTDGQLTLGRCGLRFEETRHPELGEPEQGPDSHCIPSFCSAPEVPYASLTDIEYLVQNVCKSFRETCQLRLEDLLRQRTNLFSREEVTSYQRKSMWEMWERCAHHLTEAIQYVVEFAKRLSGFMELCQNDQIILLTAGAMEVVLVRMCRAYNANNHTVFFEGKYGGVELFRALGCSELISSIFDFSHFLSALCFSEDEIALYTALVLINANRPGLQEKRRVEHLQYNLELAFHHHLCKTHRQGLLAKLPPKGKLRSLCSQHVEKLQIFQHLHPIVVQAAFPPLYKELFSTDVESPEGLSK
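Drosophila Schneider cells stably carrying a metallothionein-driven Gal4 DBD–ROR gamma fusion and a UAS-Photinus luciferase reporter were exposed to compound for 1 hr, then induced with copper sulfate (700 uM final) for 20 hr at ambient temperature before luminescence reading.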
MCF10A rerep: DNA re-replication induction in MCF 10a cells. 2.9% of 350,000 active. Potency, µM (series often up to 46.1 µM), inactives show top-dose activity, positive = re-replication, actives largely listed as activators. AID 624296. MCF 10A DNA re-replication, Hoechst nuclear intensity, 48 h; also: potency is read from the fitted curve at half-maximal effect; % of control where 0% means no effect; nearly all actives have a fitted effect of over 50% in size
IL1B secr inh: inhibitors of inflammasome signaling (IL-1 beta secretion). THP-1 LPS/ATP IL-1B secretion, AlphaLISA, 16 h; hits give low values. activity change, % at 57.5 µM. 4.7% of 360,000 active; in the data active = activity change below about -50%; inconclusive = mostly about -30% to -49%; also: % is scaled to controls: 0 for no effect and ±100 for the full control effect
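Secreted IL-1B measured by AlphaLISA bead assay after 16 h compound exposure of THP-1 cells; compounds (final up to 57.5 uM) added 1 h before LPS (250 ng/mL) and ATP (1.25 mM) stimulation; lower signal means less secretion.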
Active calls of the source: *; u = inconclusive; x = no result shown; [ ] = remark or other dose. A selection: hits, their analogues and other compounds. The true share with any hit is near 11%. Unless noted, calls follow the shape of the dose curve; as a rule, active = well fitted curve in the direction sought with a large enough effect; inconclusive = small, poorly fitted or top-dose-only effect, or another doubt; inactive = no such curve, though single readings can be large; an effect the other way counts as inactive or inconclusive.

SMILES	Gal4-VP16 FLuc	SW480 rereplic	RORg inh	MCF10A rerep	IL1B secr inh
Cc1cccc2c1-c1sc(C(=O)NCCCN3CCCC(C)C3)cc1CO2 (stereo not given)	-15%	18µM*	u	23µM*	-18
COc1ccc(NS(=O)(=O)c2ccc(-c3coc(C)n3)cc2)cc1OC	1.4µM*	15%	u	6%	u
CCc1nnc(NC(=O)c2ccc3c(=O)n4c(nc3c2)CCC4)s1	x	x	x	x	-2
CCC(=O)N1CCC1(C)C(=O)Nc1ccc(OC(F)F)cc1 (stereo not given)	x	x	x	x	13
Cc1occc1-c1nc(-c2ccncc2)no1	4%	-7%	28%	-3%	-13
CC1=NN(C(C#N)c2ccccc2)C(C)(C)C1 (stereo not given)	-3%	-145%	-7%	-7%	26
CC(C)CC1NC(=O)C(CC(C)C)N(CO)C1=O (stereo not given)	x	-9%	x	-2%	24
O=C(c1ccco1)N1CCC2(CC1)CCN(c1ccccc1)CC2	-3%	x	24%	x	x
O=C1c2ccccc2C(c2nnnn2Cc2ccccc2)N1CCCN1CCOCC1 (stereo not given)	x	x	x	x	0
Fc1ccc(-c2cnc3n2CCCCC3)cc1	-15%	-65%[1.84 µM]	11µM*	-11%	-17
COc1ccc(-c2cc(C(=O)N/N=C/c3sccc3C)c3ccccc3n2)c(OC)c1	u	u	4.5µM*	u	-9
NC(N)=N/N=C/c1ccc(OCc2ccc(Cl)cc2)cc1	7.1µM*	-3%	u	1%	-94*
CCNC(=S)NCc1ccc(OC)c(OC)c1	-1%	-6%	-27%	-1%	11
COc1ccc2c(c1)C(CC(=O)NN)CCC2 (stereo not given)	x	13µM*	x	2.3µM*	26
CC(=O)N1c2ccc(S(=O)(=O)N(C)CC(=O)NC3CCCC3)cc2CC1C (stereo not given)	-5%	-1%	-1%	-6%	20
CCc1nc2ccc(C(=O)NCc3cccs3)cn2c1N(CC)Cc1cccc(Br)c1	x	x	x	x	-54*
COc1ccc(NC(=S)NCCc2ccc(F)cc2)c(OC)c1	u	-7%	u	6%	-9
CCC/C=N/NC(=O)c1[nH]c2c([N+](=O)[O-])cccc2c1C	-28%	18µM*	u	6.5µM*	68
CN(CC(=O)Nc1ccc(N2CCOCC2)cc1)C(=O)Cc1ccccc1	x	-6%	x	-6%	3
c1ccc(CN2CCC3CC2c2ccc(N4CCOCC4)cc23)cc1 (stereo not given)	x	x	x	x	3
O=C(NC(=S)Nc1ccc(N2CCOCC2)c(Cl)c1)c1cccs1	14µM*	4%	u	19%	-25
CCCC(=O)Nc1cc(OC)c(NC(=S)Nc2ccc(CC)cc2)cc1OC	x	3%	x	u	-9
Cc1nnc(C)c2c(C)n(-c3ccccc3N)c(C)c12	2%	21µM*	3%	1%	-3
Cn1nccc1-c1ccc(C(=O)NCc2ccco2)c2occc12	x	x	x	x	0
CCOC(=O)CSc1nnc([C@H](Cc2ccccc2)NC(=O)OC(C)(C)C)o1	-3%	1%	-7%	-4%	6
SMILES	Gal4-VP16 FLuc	SW480 rereplic	RORg inh	MCF10A rerep	IL1B secr inh
CCOC(=O)C1(C)CCCN(C(=O)c2cccc(OC(F)(F)F)c2)C1 (stereo not given)	x	x	x	x	-6
CCn1c2ccccc2c2cc(/C=N/NC(=O)c3cccc(C)c3)ccc21	-10%	u	1%	5.8µM*	47
CC1(NC(=O)Cc2csc(-c3cccc(Cl)c3)n2)CCS(=O)(=O)C1 (stereo not given)	x	-10%	x	-9%	1
Cc1cc(-n2c(SCC(=O)Nc3ccc(F)c(F)c3)nc3n[nH]c(C)c3c2=N)ccc1Cl	u	u	-44%	2.3µM*	-6
CCOc1ccc(-c2nc(CSCC(=O)NC3CC3)c(C)o2)cc1	u	-1%	8.9µM*	9%	10
CCNC(=S)Nc1ccc(Cl)c([N+](=O)[O-])c1	11%	15%	-25%	u	-89*
Cc1ccc(S(=O)(=O)Nc2nc3ccccc3nc2Nc2cccc(S(=O)(=O)N3CCCC3)c2)cc1	-10%	u	u	21µM*	33
COc1c(N2C[C@@H]3CCCN[C@H]3C2)c(F)cc2c(=O)c(C(=O)O)cn(C3CC3)c12	-1%	0%	21%	17%	x
Cc1ccc(OCc2cc(C(=O)N(CCO)Cc3cccs3)no2)cc1C	25%	-2%	-11%	u	-62*
CCOC(=O)Cc1c(C)nc2c(-c3ccc(Cl)cc3)c(C)[nH]n2c1=O	6.3µM*	2%	6.3µM*	-6%	42
COc1cccc(N=Nc2ccc3cccnc3c2O)c1	0.89µM*	2%	0.56µM*	28%	26
O=C(CCSc1ccc(Cl)cc1)c1ccco1	u	u	11µM*	u	-96*
N#C/C(=C/c1ccc(-c2ccc(S(N)(=O)=O)cc2)o1)c1nc2ccccc2s1	u	10µM*	u	3.7µM*	10
NC(=O)c1c(NC(=O)COC(=O)c2ccc(O)c(Cl)c2)sc2c1CCCC2	x	u	x	u	55
CCC(=O)NC(=S)Nc1cccc(Cl)c1N1CCCCC1	5µM*	11µM*	4.5µM*	u	52
O=S(=O)(NCc1ccccn1)c1ccccn1	-1%	-11%	11µM*	-21%	28
Cc1cc(C)c(NC(=O)/C(=C/c2ccco2)c2ccccc2)c(C)c1	5%	-7%[9.22 µM]	6%	1%	21
COc1ccc(/C=C/c2c(-c3ccc(OC)cc3)oc3ccc(-c4ccc(OC)cc4)cc23)cc1	-6%	u	-1%	u	-1
COc1cccc(Nc2nc3ccccc3n2C(C)C)c1	-20%	-10%	-36%	0%	-11
COc1ccc(NC(=S)Nc2ccccc2)cn1	26%	-7%	-12%	-3%	-11
COc1ccc(NC(=S)NC(=O)c2cc3ccccc3o2)c(OC)c1	-24%	-2%	8.9µM*	14%	-3
CC(C)(C)NC(=S)NNC(=O)c1ccccc1Cl	1.4µM*	-3%	0.45µM*	0%	34
N#CCCn1c(=O)cnc2cnc(Oc3ccccc3)nc21	-6%	x	2%	x	x
O=C(O)c1ccc2c(=O)n3c(nc2c1)/C(=C/c1ccccc1Br)CC3	3%	-7%	39%	-3%	-6
CC(NC(=S)Nc1ccc(OC(F)F)cc1OC(F)F)C(C)(C)C (stereo not given)	16µM*	-5%	7.9µM*	3%	-91*
O=C(OCC(=O)N1CCCC1)c1ccc(Cl)c([N+](=O)[O-])c1	14%	8%	-13%	-20%	-57*
NC(=O)OC[C@@H]1[C@H](NC(=O)/C(=N/OCC(=O)O)c2csc(N)n2)C(=O)N1S(=O)(=O)O	-9%	0%	-2%	0%	x
